Reference: publication PMC11006913

What follows are sequences tested against HOXA2 (Homo sapiens, UniProt O43364 129-215) (assay: PBM; 200 nM protein, PBS). Conditions: dsDNA, one strand shown.
Sequence of HOXA2 (O43364 129-215): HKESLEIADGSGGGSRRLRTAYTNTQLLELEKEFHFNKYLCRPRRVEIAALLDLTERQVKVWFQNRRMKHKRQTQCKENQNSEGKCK

Sequence	binding signal
ACGCCGGA	7.28 upbm affinity estimate (log intensity, higher = more binding, comparable within an allelic series)
CCGGCCAG	7.18 upbm affinity estimate (log intensity, higher = more binding, comparable within an allelic series)
CAGGCCGC	7.49 upbm affinity estimate (log intensity, higher = more binding, comparable within an allelic series)
GCTCGGCC	6.97 upbm affinity estimate (log intensity, higher = more binding, comparable within an allelic series)

What follows are sequences tested against VAX1 (Homo sapiens, UniProt Q5SQQ9 86-172, K157R) (assay: PBM; 200 nM protein, PBS). Conditions: dsDNA, one strand shown.
Sequence of VAX1 (Q5SQQ9 86-172 K157R): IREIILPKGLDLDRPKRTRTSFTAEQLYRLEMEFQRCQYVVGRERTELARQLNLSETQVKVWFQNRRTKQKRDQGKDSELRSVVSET

Sequence	binding signal
CCGTGTCC	6.99 upbm affinity estimate (log intensity, higher = more binding, comparable within an allelic series)
CCGGCCAG	6.86 upbm affinity estimate (log intensity, higher = more binding, comparable within an allelic series)
AGCCGGGC	6.91 upbm affinity estimate (log intensity, higher = more binding, comparable within an allelic series)
